Records with an inconclusive call do not appear. The source made the active and inactive calls. Rule for the calls: active = hit-call score of the fitted dose curve at least 0.9, where 1 is the maximum; inconclusive = response in the unintended direction; inactive = score below 0.9.
Assay: ATG_M_19_TRANS: Attagene TRANS-FACTORIAL HepG2 Assay for M19 Transcription Factor (Internal Marker) (AID 2282974)
Details: HepG2 Attagene TRANS-FACTORIAL M19 internal marker reporter
Summary of the method: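 24 h chemical exposure of transiently transfected HepG2 (MRTU library). RNA → oligo(dT) RT → PCR → 6-FAM labelling → HpaI cut → CE fluorescence. Positive-direction fit vs DMSO baseline; background internal-marker readout.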

| SMILES | outcome |
| --- | --- |
| O=C=Nc1cccc2c(N=C=O)cccc12 | inactive |
| C=C(C)CCCC | inactive |
| Cc1ccc(O)cn1 | inactive |
| CC1=CCC2C(=O)OC(=O)C2C1 (stereo not drawn) | inactive |
| C[C@]12CC[C@H]3C(=CCc4cc(O)ccc43)[C@@H]1CCC2=O | inactive |
| CCc1ccc(C)nc1 | inactive |
| CN(N=O)C(=O)N[C@@H]1[C@@H](O)[C@H](O)[C@@H](CO)O[C@@H]1O | inactive |
| CCCCOC(=O)C(C)O (stereo not drawn) | inactive |
| CCC/C=C/CO | inactive |
| O=S(=O)(OCC(F)(F)F)C(F)(F)C(F)(F)C(F)(F)C(F)(F)F | inactive |
| OCCCCl | inactive |

Assay: ATG_GAL4_TRANS: Attagene TRANS-FACTORIAL HepG2 Assay for GAL4 (Internal Marker) (AID 2282976)
Details: HepG2 Attagene TRANS GAL4 internal marker reporter
Summary of the method: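 Background-control readout: GAL4-UAS reporter transcript in transiently transfected HepG2 cells after 24 h compound exposure. Measured by RT-PCR, 6-FAM primer extension, HpaI digest and capillary electrophoresis; gain-of-signal fit versus DMSO.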

| SMILES | outcome |
| --- | --- |
| O=C=Nc1cccc2c(N=C=O)cccc12 | inactive |
| O=C(O)CCC(F)(F)C(F)(F)C(F)(F)F | inactive |
| O=S(=O)(O)c1ccc(Cl)cc1 | inactive |
| C=C(C)CCCC | inactive |
| Cc1ccc(O)cn1 | inactive |
| C[C@]12CC[C@H]3C(=CCc4cc(O)ccc43)[C@@H]1CCC2=O | inactive |
| CC(C)Nc1ccc(NC(C)C)c2c1C(=O)c1ccccc1C2=O | inactive |
| Cc1cc(=O)[nH]c(C(C)C)n1 | inactive |
| N#CCCOCCC#N | inactive |
| O=C=NCc1cccc(CN=C=O)c1 | inactive |
| CCCCCCCCn1sc(Cl)c(Cl)c1=O | inactive |
| CCc1ccc(C)nc1 | inactive |
| CC1CCCCC1 | inactive |
| CCCCOC(=O)C(C)O (stereo not drawn) | inactive |
| CCC/C=C/CO | inactive |
| O=S(=O)(OCC(F)(F)F)C(F)(F)C(F)(F)C(F)(F)C(F)(F)F | inactive |
| OCCCCl | inactive |

— PubChem BioAssay (EPA / NIEHS)
